Test results: the supplement of paper PMC12632987
In all, about 4,500 sequences were measured (“median log2 fold change of GCK-ALFA target abundance (FLAG IP / Myc IP barcode read proportion)”: median about 0.078, lowest 2% from about -0.6 on). This is one part of a sample in which the lowest values are shown more often than they occur.

B1: GBRAP_184_5187 (protein)
chain: MVVEEELEIEDVAEARAKIAAIGERIAGKKAKLRVIVKAKKITVEIARTIMEGLGAIKAAGNATDITVELVGEMSEEVIDTAVELAKKAGIRVVIAMSEE
B2: GBRAP_11_2656 (protein)
chain: KKEAYKKAAELAEEAAKALQKLIEEGVDDEELIEKLRKLIEELKKLAEEELDEADKKEVEVVVELFEEFLADEENRLQLAEELLAGLRVLAGNFQLKADE
B3: GBRAP_84_7005 (protein)
chain: SREEEIVEITAEILEKASIETKALLLTYLILKNANKAATLALNDLLEEDPEAAVEALDRATEAYEEGKEEEVEKELLEKAKEEGEELAELVERLLELLKE
B4: GBRAP_84_7006 (protein)
chain: EREEEIVKLTKEILEKGSIELKALLLTYLILKNENKAATLALNDLLKEDPEAAVEALDRATEAYEEGKEEEVEKELKEKAKKEGKEVAELVEKLIKLLEE
B5: GBRAP_84_7007 (protein)
chain: SREQEILEITNKILEKGSIELKKKLLTYLILKNENKAATLALNYLLEEDPEAAVEALDEATEAYEEGKEEEVRKELLELAKKEGEEVYALVEELLELIDE
B6: GBRAP_166_4935 (protein)
chain: SLEKIYEETKKKVIELAKKALTADEEERIDLAIEIEELLKEAKEKGLTPEQLKEILLEALKELEEDPEVAEFLLRMILAASEMDEELQDVILEALEEFKK
B7: GBRAP_128_3437 (protein)
chain: AQEELLQEALELLDEIVESDVETAAELAKQLAELLGQLDEESRDEVVEYFEEKAKELTEEKLEAVADALREQVPQLDADTANAVNEMIVILGEQILELEE
B8: GBRAP_160_4322 (protein)
chain: KEELEELEKRIKEIAEEAKKMIKGQSAEEKITIVKVALGDIILEVESNPAVSDELEDKVAEIADAAEAYLDAHPDLSEEEVIALLEEAVKKILELIKEEK
B9: GBRAP_137_3640 (protein)
chain: MKVTIRVERHEDLVEITITVDDPEKAEEVAELITDLAVAHGALAISVEIKEDGTLEAVIWVPVERAEALIAAIVDALQSKFGATVTVEDLDTGEVRTYTP
B10: GBRAP_184_5202 (protein)
chain: AIVERTIEFENEEELKEKLKELLEELKGFKGTVYIHVEAPEITEEMAKLLIEFVKEIKENGYATEIIVDIEGEVSEEVRDLLLDEFAKIGAKVVIALSEE
B11: GBRAP_11_2682 (protein)
chain: RKEALERAAELAERAAELAERLLEEGVDNEELLEELRRALEELRRLVKEHLDEAHRTLVEIAEEELEEALADPENAAAHIERLLAAARVLRYNLEEELEE
B12: GBRAP_125_3139 (protein)
chain: MKAELLALAEALARALGYSEEEIAELRRLGEAHDPAQTIIAILLAEGFEELAELAREVLPKLTPEEIAELRALAESLRDKSREELRAALLAKLKELKAKQ
B13: GBRAP_128_3300 (protein)
chain: MDPALRAEVEALVETIRTGDPAARRAAAEALAALMGSVNDEDAEAIADIIEAAIPELSAEALEILADVLDAARPQLTPEKAALAADVASAALLAAEELAE
B14: GBRAP_52_6059 (protein)
chain: MEERIEELARRIAEAIAAGDLERALELLRRAIKELSVEEIRRMLELAAERVAKLGEEAHERFVELLEEAEELMKEAGISEEEAELIVGDAEAALARAVAA
B15: GBRAP_52_6153 (protein)
chain: ARERAREYAEAFVAAVKAGDEERARAIMEEIAATLNDEEIELFLEEVARLVEGLTPEERERVVEAVLEFEDIAVAAGHDEELLSYHTARVAGAAYDALQK
B16: GBRAP_52_6154 (protein)
chain: MEERAREYAERFVAAVKAGDEEEARAIMEEIAATLDDEEIALFLEHVAELVAGLSPEDRERVVEAVLEFEDIAEAAGHDPELLSYHTARVAGAAYAALQA
B17: GBRAP_52_6151 (protein)
chain: AAARAAAYAREFVAAVRAGDEEKARAIMKEIAATLDDEEIALFLREVARLVAGLSPEDRERVVEAVLEFEDIAVAAGHDEDILSYETARVAGAAYEALQR
B18: GBRAP_64_6479 (protein)
chain: NEEIEELLEELLEAARRLLALFERENPELAPEAQEIVDLLEEAKTASLEERLDLVLEVTDRLHALLRDPRVTPEQRDALLEALDLAMALAALLAEEVEKE
B19: GBRAP_80_6848 (protein)
chain: AEERLAAALAALEALLPEVAEEARELVALARELGVPDEEIAAFLEALNELAKLDPELAAELIREALEDMKELKEEGDSENALAVVRGYTGDALMAAEELE
B20: GBRAP_80_6856 (protein)
chain: AAAALAAALAALKALLPEVAEDAKEIVEIARELGVPDADIADLMEALAELAKVDPELAAELIKELLEELKEEKERGDAERALAVVRGYAGEALMLAEELE
B21: GBRAP_80_6846 (protein)
chain: AAARLAAELAALKALLPEVAEDAKEAVALARELGVPDADIADYLAALNELAKLDPELAAALLKELLADLREEKAEGDSENALAVVRGYTGEALMEAEELE
B22: GBRAP_166_4906 (protein)
chain: MKEEKIEELIERAEELIEELKEADEEEALELLIEIGEVLRELKELGASEEEILELVRRTLEAVKERGLSVRVAAGIIAEVADFDEEMREKLDEIAREVEA

biological target: GABARAP, O95166; assay: median log2 fold change of GCK-ALFA target abundance (FLAG IP / Myc IP barcode read proportion) (log2 ratio); each designed protein is fused to an ALFA-tag nanobody in HEK293 cells to bring the named protein to FLAG-tagged glucokinase (GCK); Myc marks an untargeted standard; higher = target protein stabilised (more abundant); conditions: target protein: 3xFLAG-MCP-GCK-ALFA reporter; HEK293 landing pad (RPLP)
In short: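 HEK293 landing-pad cells received a recombined binder library fused to the ALFA nanobody and were induced with 2 μg mL^−1 doxycycline, then transfected with a plasmid encoding a FLAG-tagged target and a Myc-tagged standard. Lysates were collected after 48 h for anti-FLAG and anti-Myc immunoprecipitation, and the circular RNA barcodes were reverse transcribed, amplified and sequenced. Target abundance for each binder is the median log2 ratio of FLAG to Myc barcode read proportions. Barcodes had to reach a proportion of at least 10^−7 in both replicates, each binder needed at least 3 barcodes per replicate, a pseudocount of 10^−6 was applied, and the two replicates were pooled.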

Sequence of GABARAP, O95166 (O95166 whole entry, the tested form may be a part): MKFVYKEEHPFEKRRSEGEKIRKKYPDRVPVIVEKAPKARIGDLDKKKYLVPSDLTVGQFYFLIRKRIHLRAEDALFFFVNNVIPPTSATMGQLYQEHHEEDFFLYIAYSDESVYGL

Binder	median log2 fold change
B1	0.57
B2	0.336
B3	-0.259
B4	-0.666
B5	-0.316
B6	0.184
B7	-0.0498
B8	0.161
B9	-0.0441
B10	-0.159
B11	-0.882
B12	0.207
B13	-0.00271
B14	0.0176
B15	-0.742
B16	0.0811
B17	0.0301
B18	-0.254
B19	-0.203
B20	-0.242
B21	-0.698
B22	-0.128
